Data: the supplement of paper PMC10646978
± gives the standard deviation.

Tests used:
Details in all cases: modulator concentration 10 µM
[1] = test system: RAW-Dual (murine macrophage reporter line); experiment: NF-kB reporter (SEAP) activity fold change vs agonist alone; higher = enhanced NF-kB activity
Procedure, shortened: (§1)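 RAW-Dual murine macrophage reporter cells were plated at 50 000 per well in 384-well plates, pin-transferred compound to 10 μM final, and pre-incubated for 1 hour at 37 °C before a PRR agonist was added and the cells incubated overnight. NF-κB activity was read from supernatant SEAP with QUANTI-Blue at 620 nm absorbance, and IRF activity from Lucia luciferase with QUANTI-Luc by luminescence. Each signal was expressed as fold change by dividing by the mean agonist-only control on the same plate. Two replicate plates were averaged, with errors obtained by propagation.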

[2] = test system: RAW-Dual (murine macrophage reporter line); experiment: IRF reporter (Lucia luciferase) activity fold change vs agonist alone; higher = enhanced IRF activity
Procedure, shortened: as §1

[3] = test system: RAW-Dual (murine macrophage reporter line); experiment: viability score (confluency relative to resting cells, overnight) (fraction); higher = more viable, active = viable (0.7 or more)
Procedure, shortened: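 RAW-Dual macrophages in 384-well plates were treated overnight with compound at 10 μM final. IncuCyte imaging recorded confluency, and IncuCyte software built two confluency masks across every imaged well. The viability score expresses confluency relative to resting cells and was judged against a cutoff, which a compound met only if both masks exceeded 70% of resting cells.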

[4] = agonist: CpG ODN 1826 0.5 ug/mL

| SMILES | NF-kB reporter [1, 4] | NF-kB reporter ([1]; agonist: LPS 0.1 ug/mL) | NF-kB reporter ([1]; agonist: MPLA […]) | IRF reporter ([2]; agonist: 3'3'-cGAMP 10 ug/mL) | IRF reporter ([2]; agonist: LPS 0.1 ug/mL) | IRF reporter ([2]; agonist: MPLA […]) | viability score [3] |
| --- | --- | --- | --- | --- | --- | --- | --- |
| Clc1ccc2nsnc2c1NC1=NCCN1 [Prestw-1182] | 1.14 ± 0.1 | 1.06 ± 0.085 | 0.958 ± 0.044 | 0.965 ± 0.044 | 0.93 ± 0.05 | 1.01 ± 0.13 | 0.995 (active) |
| COc1cc(NC(=O)COc2cc(C)c(Cl)c(C)c2)cc(OC)c1 | 1.02 ± 0.18 | 0.954 ± 0.078 | 0.854 ± 0.098 | 0.93 ± 0.025 | 1.06 ± 0.12 | 1.04 ± 0.12 | 1 (active) |
| O=S(=O)(c1cccc2ccccc12)n1nnc2ccccc21 | 1.01 ± 0.092 | 1.03 ± 0.068 | 1.05 ± 0.08 | 1.09 ± 0.29 | 1.04 ± 0.065 | 0.995 ± 0.067 | 1 (active) |
| CN(C)c1ccc(C=NN2C(=O)c3cccc4cccc(c34)C2=O)cc1 | 1 ± 0.21 | 1.1 ± 0.092 | 0.964 ± 0.11 | 1 ± 0.032 | 1.28 ± 0.23 | 1.36 ± 0.17 | 1 (active) |
| COC(=O)C1=C(C)NC2=C(C(=O)CC(C)(C)C2)C1c1ccc(OC)c(O)c1 (configuration not stated) | 1.02 ± 0.095 | 0.981 ± 0.055 | 1.01 ± 0.069 | 1.01 ± 0.077 | 1.13 ± 0.16 | 1.05 ± 0.065 | 1.01 (active) |
| COC(=O)C=C1SC(Nc2ccc(Cl)c(Cl)c2)=NC1=O | 1.13 ± 0.081 | 0.966 ± 0.091 | 0.968 ± 0.035 | 0.988 ± 0.11 | 0.982 ± 0.11 | 0.966 ± 0.23 | 0.994 (active) |
| NC(=O)c1cc(NC(=O)c2ccc(Cl)c(Cl)c2)cc(C(N)=O)c1 | 1.15 ± 0.073 | 1.04 ± 0.13 | 1.01 ± 0.048 | 0.88 ± 0.032 | 0.943 ± 0.048 | 0.964 ± 0.096 | 0.997 (active) |
| COC(=O)C1=CN(CC2CCCO2)C=C(C(=O)OC)C1c1ccc(OC)cc1 (configuration not stated) | 1.1 ± 0.063 | 1.04 ± 0.079 | 1.09 ± 0.036 | 0.913 ± 0.037 | 0.993 ± 0.057 | 1.04 ± 0.1 | 0.993 (active) |
| CCC(=O)Nc1ccc(NC(=O)c2ccco2)c(OC)c1 | 0.828 ± 0.065 | 0.831 ± 0.11 | 1.08 ± 0.12 | 0.934 ± 0.044 | 1.32 ± 0.11 | 1.42 ± 0.18 | 1.01 (active) |
| Cc1ccc(-n2ncc3c(Nc4cccc(C)c4)ncnc32)cc1 | 0.987 ± 0.2 | 1.14 ± 0.098 | 1.02 ± 0.1 | 0.938 ± 0.05 | 1.09 ± 0.23 | 1.19 ± 0.15 | 0.995 (active) |
| O=C(CSc1nc[nH]n1)NC(c1ccccc1)c1ccccc1 | 0.77 ± 0.077 | 0.86 ± 0.053 | 1.01 ± 0.088 | 0.51 ± 0.033 | 1.33 ± 0.096 | 1.62 ± 0.17 | 1.01 (active) |
| Cc1cc(=O)n(-c2ccccc2)n1C | 0.98 ± 0.18 | 1.02 ± 0.08 | 0.99 ± 0.095 | 1.02 ± 0.033 | 1.27 ± 0.18 | 1.22 ± 0.14 | 0.995 (active) |
| CC(=O)C1CCC2C3CC=C4CC(O)CCC4(C)C3CCC12C (configuration not stated) | 1.19 ± 0.29 | 1.1 ± 0.12 | 1.13 ± 0.074 | 0.887 ± 0.03 | 1.28 ± 0.16 | 1.32 ± 0.16 | 0.986 (active) |
| O=C(NCC1(O)CCc2ccccc2C1)Nc1ccccc1C(F)(F)F (configuration not stated) | 0.914 ± 0.18 | 1.02 ± 0.11 | 1.18 ± 0.074 | 0.973 ± 0.05 | 1.17 ± 0.2 | 1.31 ± 0.42 | 0.908 (active) |
| Cc1ccc(-n2nnc3c(=O)n(CC(=O)N4CC(C)OC(C)C4)cnc32)cc1Cl (configuration not stated) | 1.12 ± 0.096 | 1.09 ± 0.089 | 0.885 ± 0.047 | 1.09 ± 0.057 | 1.14 ± 0.079 | 1.14 ± 0.34 | 0.976 (active) |
| CC1C(=O)N2CCCc3cc(S(=O)(=O)N4CCN(c5cccc(Cl)c5)CC4)cc1c32 (configuration not stated) | 0.755 ± 0.24 | 0.894 ± 0.073 | 0.971 ± 0.052 | 0.598 ± 0.044 | 1.2 ± 0.23 | 1.22 ± 0.37 | 0.996 (active) |
| C#CCN(C)Cc1ccccc1.Cl | 0.99 ± 0.11 | 0.895 ± 0.059 | 0.98 ± 0.021 | 0.967 ± 0.075 | 1.01 ± 0.11 | 0.833 ± 0.2 | 0.999 (active) |
| O=[N+]([O-])c1ccc(Nc2ccccc2O)c2nonc12 | 1.74 ± 0.097 | 1.21 ± 0.088 | 1.7 ± 0.099 | 0.69 ± 0.023 | 1.55 ± 0.11 | 1.28 ± 0.17 | 0.9 (active) |

| SMILES | NF-kB reporter [1, 4] | NF-kB reporter ([1]; agonist: LPS 0.1 ug/mL) | NF-kB reporter ([1]; agonist: MPLA […]) | IRF reporter ([2]; agonist: 3'3'-cGAMP 10 ug/mL) | IRF reporter ([2]; agonist: LPS 0.1 ug/mL) | IRF reporter ([2]; agonist: MPLA […]) | viability score [3] |
| --- | --- | --- | --- | --- | --- | --- | --- |
| Cc1cc(OCC(O)Cn2cnc3ccccc32)ccc1Cl (configuration not stated) | 1.05 ± 0.06 | 1.1 ± 0.084 | 1.14 ± 0.082 | 0.913 ± 0.035 | 0.9 ± 0.086 | 0.685 ± 0.12 | 0.906 (active) |
| O=C1OC(=O)C2C3CCC(O3)C12 (configuration not stated) | 1.66 ± 0.13 | 1.45 ± 0.15 | 2.06 ± 0.2 | 1.77 ± 0.076 | 1.65 ± 0.22 | 1.72 ± 0.38 | 0.94 (active) |
| Cc1cccc(OCCCSc2nc3ccccc3[nH]2)c1 | 0.919 ± 0.076 | 0.973 ± 0.11 | 1.14 ± 0.11 | 0.671 ± 0.021 | 1.28 ± 0.21 | 1.39 ± 0.24 | 0.949 (active) |
| CC(Oc1cccc(Cl)c1)C(=O)NCc1ccncc1 (configuration not stated) | 0.955 ± 0.098 | 1.09 ± 0.071 | 1.07 ± 0.091 | 0.985 ± 0.057 | 1.24 ± 0.13 | 0.988 ± 0.11 | 1.02 (active) |
| CC(C)N(C(=O)c1ccc(C(=O)NCc2ccc(S(N)(=O)=O)cc2)cc1)C(C)C | 0.974 ± 0.057 | 1.07 ± 0.079 | 0.909 ± 0.072 | 0.961 ± 0.033 | 1.51 ± 0.12 | 1.21 ± 0.18 | 1 (active) |
| CC(Cc1ccccc1)NC(=O)C1COc2ccccc2O1 (configuration not stated) | 0.662 ± 0.13 | 1.12 ± 0.09 | 1.13 ± 0.14 | 0.979 ± 0.048 | 0.965 ± 0.13 | 1.15 ± 0.12 | 0.919 (active) |
| CN1CCN(C2CC(=O)N(c3ccc(N4CCOCC4)cc3)C2=O)CC1 (configuration not stated) | 0.963 ± 0.079 | 0.945 ± 0.096 | 0.864 ± 0.065 | 1.01 ± 0.025 | 1.37 ± 0.11 | 1.13 ± 0.29 | 1.01 (active) |
| Nc1ncnc2c1ncn2C1OC(CO)C(O)C1O (configuration not stated) | 0.951 ± 0.078 | 0.93 ± 0.079 | 1.29 ± 0.13 | 1.15 ± 0.043 | 1.2 ± 0.22 | 1.23 ± 0.27 | 1.04 (active) |
| COc1ccc(CNC(=O)NCC#CCOc2cccc(C(F)(F)F)c2)cc1OC | 1.07 ± 0.11 | 1.07 ± 0.098 | 0.95 ± 0.063 | 1.01 ± 0.05 | 1.09 ± 0.13 | 1.13 ± 0.29 | 1.01 (active) |
| NC(=O)CCC(N)C(=O)O (configuration not stated) | 1.13 ± 0.32 | 0.935 ± 0.051 | 1.03 ± 0.1 | 0.883 ± 0.049 | 1.1 ± 0.16 | 0.999 ± 0.097 | 0.997 (active) |
| O=C(Nc1cccc(Cl)c1Cl)c1cc2nc(-c3ccco3)cc(C(F)(F)F)n2n1 | 0.9 ± 0.054 | 1.01 ± 0.08 | 0.918 ± 0.055 | 0.864 ± 0.029 | 1.25 ± 0.082 | 1.21 ± 0.16 | 1 (active) |
| CC(C)(C)n1cnc2cc(N=Cc3ccc(Cl)cc3)ccc21 | 1.21 ± 0.14 | 1.01 ± 0.12 | 1.4 ± 0.055 | 0.888 ± 0.059 | 0.805 ± 0.048 | 0.996 ± 0.1 | 1 (active) |
| CC1(C)CCCC2(C)C1CCC1(C)OC(=O)CC12 (configuration not stated) | 0.532 ± 0.077 | 0.669 ± 0.11 | 0.762 ± 0.026 | 0.943 ± 0.11 | 0.929 ± 0.07 | 1.37 ± 0.18 | 0.159 (inactive) |
| O=c1ccn([C@@H]2O[C@H](CO)[C@@H](O)[C@H]2O)c(=O)[nH]1 | 1.05 ± 0.087 | 0.912 ± 0.045 | 1.05 ± 0.059 | 1.09 ± 0.066 | 0.985 ± 0.032 | 0.919 ± 0.1 | 0.998 (active) |
| CC(C)NNC(=O)c1ccncc1 [Prestw-176] | 1.04 ± 0.078 | 1.06 ± 0.088 | 1.02 ± 0.022 | 1.02 ± 0.068 | 0.958 ± 0.083 | 1.01 ± 0.093 | 0.997 (active) |
| Cl.O[C@@H](CNC[C@H](O)[C@H]1CCc2cc(F)ccc2O1)[C@@H]1CCc2cc(F)ccc2O1 | 0.947 ± 0.09 | 0.759 ± 0.049 | 0.982 ± 0.028 | 0.68 ± 0.087 | 0.642 ± 0.021 | 1.13 ± 0.21 | 0.13 (inactive) |
| COc1ccc2[nH]c(S(=O)Cc3ncc(C)c(OC)c3C)nc2n1 (configuration not stated) [Prestw-1351] | 0.872 ± 0.15 | 1.15 ± 0.16 | 0.994 ± 0.11 | 0.819 ± 0.029 | 1.11 ± 0.14 | 1.24 ± 0.13 | 0.974 (active) |
| COC(=O)c1ccc(N2C(=O)c3ccc(Oc4cccc([N+](=O)[O-])c4)cc3C2=O)cc1 | 0.969 ± 0.085 | 0.923 ± 0.079 | 1.06 ± 0.11 | 0.994 ± 0.031 | 1.33 ± 0.17 | 1.71 ± 0.19 | 1.02 (active) |
